# Read-outs that look alike come from different tables or passages of the source. The campaign covered roughly 13,000 compounds. About 3,200 (25%) showed an effect of 50% or more. The list shows a part of the results.
# System: P. falciparum stage V gametocytes
# Set-up: BacTiter-Glo ATP luminescence viability of purified stage V gametocytes in 384-well plates, per cent inhibition versus DMSO
# Settings: 48 h, 5 µM, inhibitor
Structure (SMILES),% Inhibition [%],% Inhibition (% Inhibition) [%]
COc1cc(CCCOc2c(N)nc(N)nc2N)cc(OC)c1OC [TCMDC-131361],8.778,
CC(C)(C)C/C=C\c1ccc(C(=O)NCC2CC2)cc1 [TCMDC-138516],17.43,
C#CCOc1ccccc1CN1CCC(N2CCc3cc(NC(=O)c4cc(C)on4)ccc32)C1 (stereo not shown) [TCMDC-135075],-4.764,
CC(C)(C)c1ccc(CNC(=O)c2ccc(-c3nc4ccc(C(C)(C)C)cc4[nH]3)cc2)cc1 [TCMDC-140455],76.42,
Cc1ccccc1C1CCN(C2CCC(NC(=O)/C=C/c3cccc(Cl)c3F)CC2)CC1 (stereo not drawn) [TCMDC-133513],-35.56,
O=C(N/C=N/c1cc([N+](=O)[O-])c(-c2ccncc2)n1-c1ccccc1)c1cccc(O)c1 [TCMDC-125648],-19.59,
c1ccc(CNc2nc(NCCc3cnc[nH]3)nc(NCc3cccc4ccccc34)n2)cc1 [TCMDC-139737],1.176,
Fc1cccc(COc2ccc(-n3ccc4c(NCCCn5ccnc5)ncnc43)cc2Cl)n1 [TCMDC-135092],-5.729,
Nc1nc(N)c2c(ccc3c2ccn3Cc2cccc3ccccc23)n1 [TCMDC-137996],88.02,
CCOC(=O)c1cc(=O)c2ccc(OCC#N)cc2o1 [TCMDC-131302],40.87,
COc1cc2nc(NCCc3ccccc3)nc(NCc3cc(C)no3)c2cc1OC [TCMDC-135435],96.72,
O=C(NC(=S)NCc1ccncc1)c1ccccc1 [TCMDC-123842],-6.445,
CCN(CC)CCN(Cc1ccc(-c2ccc(C(F)(F)F)cc2)cc1)C(=O)c1c[nH]c2ccc(Br)cc12 [TCMDC-141557],106.7,
COc1ccc2nccc([C@@H](O)CN3CCC(NCc4cc5c(F)ccc(F)c5[nH]4)CC3)c2c1 [TCMDC-140739],-16.25,
CCC(C)(C)NC(=O)C(c1cccc(OC)c1)N(C(=O)CNC(=O)c1cccs1)c1ccc2c(c1)OCCO2 (stereo not shown) [TCMDC-125637],1.141,
O=C(NCCCN1CCC(N2CCCCC2)CC1)C1=Cc2cc(Br)ccc2OC1 [TCMDC-124696],29.02,
O=C(NCC1CCC(C(=O)NCCN2CCCCC2)CC1)c1ccc(O)c(-c2ccc(Cl)c(Cl)c2)c1 (stereo not shown) [TCMDC-140889],5.118,
COc1cc2nc(NCCn3ccnc3C)nc(NCCc3ccccc3)c2cc1OC [TCMDC-135471],66.44,
Cc1nc(Nc2ccncc2)cc(-c2ccncc2)n1 [TCMDC-124589],-12.99,
OC(c1ccccc1)C1CN(CCc2ccccc2)CCC1(O)c1ccccc1 (stereo not drawn) [TCMDC-131287],-3.552,
CC(C)N1CCN(C(CN2CCN(CCCOc3cccc(F)c3)CC2)c2ccc(F)cc2)CC1 (stereo not shown) [TCMDC-135493],99.24,
Cc1ccc2nc(C)cc(NN=CC=Cc3ccccc3)c2c1 [TCMDC-123974],-10.18,

Structure (SMILES),% Inhibition [%],% Inhibition (% Inhibition) [%]
Oc1ccc2nc(Nc3ccccc3)nc(NCCc3ccccc3)c2c1 [TCMDC-138404],68.97,
CCC/C=C/c1c(CNCCCNc2cc(=O)c3ccccc3[nH]2)sc(CC)c1Br [TCMDC-140971],58.98,
NC1=NC(c2ccccc2)(c2ccccc2)C(=O)N1Cc1ccc(-c2ccncc2)cc1 [TCMDC-136894],25.37,
CC(C)Cc1nc2nc(N)nc(N)c2cc1C(C)C [TCMDC-137930],2.497,
CCN(CC)Cc1ccc2c(=O)cc(CCc3cccc(F)c3F)n(CC(=O)N(Cc3ccc(-c4ccc(C(F)(F)F)cc4)cc3)C(C)C)c2c1 [TCMDC-141567],74.8,
COc1ccc2nccc([C@@H](O)CN3CCC(NCc4nc5c(cc4Cl)SCC(=O)N5)C(F)C3)c2c1 (stereo partly shown) [TCMDC-141717],,2.766
CN1CCN(CCCN(Cc2cccc(-c3cccc(CNC4CCCC4)c3)c2)C(=O)CCC2CCCC2)CC1 [TCMDC-140555],119.1,
CN1CC=C(c2c[nH]c3ccc(-c4ccccc4)cc23)CC1 [TCMDC-138962],-5.151,
O=C(N[C@@H](Cc1ccccc1)[C@H](O)CNC1CCCCC1)c1cc(C2CCCC2)cc(N2CCCC2=O)c1 [TCMDC-138869],29.86,
COC(=O)C(Cc1ccccc1)C(CSCc1ccc(OC)cc1)C(=O)N[C@@H](C(=O)OC(C)(C)C)c1ccc(C(C)(C)C)cc1 (stereo partly drawn) [TCMDC-131235],8.806,
Cc1cccc2[nH]c(-c3cccc(-c4cccc(NC(=O)c5cccnc5Cl)c4)c3)nc12 [TCMDC-136839],42.83,
Cc1[nH]c(C)c(-c2ccc(CCc3ccc(F)cc3F)cc2)c(=O)c1Cl [TCMDC-135462],72.17,
Cc1c(C(=O)N2CCCC(C(F)(F)F)C2)sc2cccc(F)c12 (stereo not drawn) [TCMDC-124598],6.461,
CCNc1cc(C)nc(Nc2ccc(NC(=O)c3c(F)cccc3Cl)cc2)n1 [TCMDC-124984],3.1,
CC(C)N1CCC(N(Cc2ccc(-c3ccc(Cl)cc3)cc2)C(=O)Cn2c(CCc3cccc(F)c3F)nc(=O)c3ccccc32)CC1 [TCMDC-141368],117.4,
COc1ccc(CNC(=O)c2cc3c(=O)n4ccccc4nc3n(CCc3ccccc3)c2=N)cc1 [TCMDC-124474],-41.5,
CC(C)(CNC(=O)C1CCN(CCOc2ccc(F)c(F)c2)CC1)c1nc(-c2ccc(Cl)c(O)c2)c(-c2ccncc2)[nH]1 [TCMDC-141136],-40.38,
O=C(NC1CCN(CCN2CCC(c3c[nH]c4ccccc34)CC2)CC1)c1ccc(-c2ccc(C(F)(F)F)cc2)cc1 [TCMDC-138845],66.39,
CSc1ccc2nccc(Nc3ccc(Oc4ccccc4)cc3)c2c1 [TCMDC-138375],-18.84,
O=C(Cc1cccs1)NCC(c1ccccc1Cl)c1c[nH]c2ccccc12 (stereo not shown) [TCMDC-125062],59.09,
COc1ccc(-c2cnc3ccc(N4CCCC4)nn23)cc1OC.O=CO [TCMDC-134177],42.14,

# — publication PMC4552634, “A New Set of Chemical Starting Points with Plasmodium falciparum Transmission-Blocking Potential for Antimalarial Drug Discovery” (PLoS ONE, 2015)
